# From PubChem BioAssay (NCI)
# The panel holds about 83,000 compounds, 20% with a hit somewhere; the sample as a whole holds those more often.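 How to read the values: 0–100, growth inhibition (40 = 60% inhibited); 0, no net growth; -100 to 0, cell death (-40 = 40% of starting cells died; -100 = all dead).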 Unmarked numbers belong to inactive results. Active and inactive are the calls of the source.
# Tested on: OVCAR-4 ovarian
# Experiment: NCI-60 one-dose screen, 48 h (100 = growth as untreated, 0 = no growth, -100 = all killed)
# Details: 10 µM unless noted
# Procedure: Growth inhibition of the OVCAR-4 human tumor cell line is measured as a screen for anti-cancer activity. Cells are grown in 96 well plates and exposed to the test compound for 48 hours. Compounds are tested at a single concentration, which is 10^-5 M for most compounds. The reported endpoint is percent growth (GI% or GIPRCNT), where numbers from 0 - 100% represent growth inhibition, and numbers from -100% - 0 represent cell death. For example, a value of 40 represents 60% growth inhibition. A value of 0 means no net growth occurred over the course of the experiment. A value of -40 indicates 40% of cells at the beginning of the experiment died by the end of the experiment. A value of -100 means all cells are dead at the end of the experiment.
# NCI-60 Human Tumor Cell Lines Screen was performed using the standard one-dose NCI protocol, which is described in more detail at https://dtp.cancer.gov/discovery_development/nci-60/default.htm.
# Compounds with GIPRCNT values below 10 were considered active. Activity score was based on GIPRCNT using the following formula: […]
# Score is 0 for GIPRCNT values of 100 or above, 50 for GIPRCNT values of 0, and 100 for GIPRCNT values of -100.
row,Structure (SMILES),growth
1,Brc1ccc(-c2[nH]ncc2-c2c[nH]c3ccccc23)cc1,86.3%
2,COc1ccc(C2=CC(c3cc(OC)c(OC)c(OC)c3)NC(=O)N2)cc1OC (stereo not given),18.8%
3,O=[N+]([O-])c1ccc(-c2cn(-c3ccccc3)c(-c3ccccc3)n2)cc1,84.2%
4,N#Cc1c(Nc2ccccc2)nc2n(c1=O)-c1ccccc1Sc1ccccc1-2,58.4%
5,COc1cccc(-c2cc3c(O)cc(C#N)cc3[nH]2)c1,83.7%
6,CCCCOc1ccc(/C=C2/SC(N3CCCC3)=NC2=O)cc1,80.6%
7,CN(C)c1oc(C2OC2c2ccccc2)nc1C#N (stereo not given),109%
8,CCCCN(CCCC)C(=N)c1ccnc2ccccc12,94%
9,NC1=NN(O)C2=CC([N+](=O)[O-])C=CC2=N1 (stereo not given),108%
10,O=c1ccn(-c2ncnc3nc[nH]c23)cc1,93.3%
11,CCC(=O)OC1=CN2C(=NC(c3ccc(N)cc3)=CC2c2cc(OC)c(OC)c(OC)c2)S1 (stereo not given),57.3%
12,N/C(=N\S(=O)(=O)c1ccccc1)Nc1nc2ccccc2s1,100%
13,Cc1ccc(-c2nc(C#N)c(S(=O)(=O)n3nc(-c4ccccc4)cc3N)o2)cc1,114%
14,CCOC(=O)c1cn2c3c(cc(C)cc3c1=O)C(=O)/C(=C/c1ccccc1)C2,88.1%
15,O=C1c2ccccc2-c2ccccc2C1(Cl)Cl,-98.6% (active)
16,CCO/C=N/C1=C(C#N)C(c2ccc(Cl)cc2)c2c(c3ccc(C)cc3[nH]c2=O)O1 (stereo not given),85%
17,CN1CCN(Cc2ccc(NC(=O)c3cncc(C#Cc4cnc(N)c5ccncc45)c3)cc2C(F)(F)F)CC1,25.5%
18,O=S(=O)(NCCCNc1nccc(-n2ccc3cccnc32)n1)c1ccc(Br)cc1,99.3%
19,COc1ccc(/C=C2\Oc3cc(OCCCN4CCCC4)ccc3C2=O)c(OC)c1,90.3%
20,CC(C)(C)n1cc(-c2ccnc(NCCNS(=O)(=O)c3ccc(Cl)cc3)c2)c(-c2cccc(O)c2)n1,53.5%

row,Structure (SMILES),growth
1,Clc1ccc2c(NC3CCC(NC4CCCCC4)CC3)ccnc2c1 (stereo not given),50%
2,O=S(=O)(NCCCNc1nccc(-n2ccc3cccnc32)n1)c1cccc(C(F)(F)F)c1,101%
3,COc1cc(/C=N\NC(=O)CN2CCN(c3cc4c(cc3F)c(=O)c(C(=O)N/N=C/c3cc(OC)c(OC)c(OC)c3)cn4C3CC3)CC2)cc(OC)c1OC,-17.7% (active)
4,Cc1ccc(S(=O)(=O)/C(=C\c2ccc(Cl)cc2)C(=O)c2ccccc2)cc1,107%
5,O=C1NN(C(=O)c2ccc(Cl)cc2)C(c2ccccc2)=N/C1=C\c1ccc(F)cc1,99.1%
6,O=C(Nc1ccncc1)C(=O)c1cn(S(=O)(=O)c2ccc(Oc3ccccc3)cc2)c2ccccc12,88.3%
7,CN(C)CC(C(=O)c1ccccc1)c1ccccc1 (stereo not given),43.1%
8,COc1ccc(/C=C\c2cc(OC)c(OC)c(OC)c2)cc1OC(=O)c1cccc(Cn2cc(CCOC(=O)c3cccc(Cn4nnc5c4C(=O)c4ccccc4C5=O)c3)nn2)c1,31.6%
9,CCO/C=N/C1=C(C#N)C(c2ccc(Cl)cc2)c2c(c3ccccc3n(C)c2=O)O1 (stereo not given),68.6%
10,O=C(Nc1ccncc1)C(=O)c1cn(S(=O)(=O)c2ccc(Br)cc2)c2ccccc12,73.3%
11,Cc1[nH]c2ccc(F)cc2c1CCNC(=O)C1CCN(C(=O)c2ccccc2)C1 (stereo not given),85.5% [25 µM]
12,COc1ccc(NC(=O)c2cc(OC)c(OC)c(OC)c2)cc1O,57.4%
13,NC(=S)N/N=C(/CCN1CCCC1)CC(C1=C(O)C2=CCCCC2OC1=O)c1ccccc1 (stereo not given),62.2%
14,CCNc1nc(S(=O)(=O)CC)nc2ccccc12,99.7%
15,COc1ccc2[nH]c(C(=O)OCc3ccc4c(Cl)cc(Cl)c(O)c4n3)cc2c1,-57.5% (active)
16,COc1cccc(/C=C2\Oc3cc(OCCCN4CCCC4)ccc3C2=O)c1,112%
17,CC(=O)Nc1ccc(S(=O)(=O)n2ccc(-c3ccc4c(c3)CCC(C)(C)O4)n2)cc1,46.2%
18,S=c1[nH]nc(-c2cc3ccc2CCc2ccc(cc2)CC3)n1-c1ccccc1,83.1%
19,O=C(Nc1ccc2c(c1)OCO2)C(=O)c1c[nH]c2cc(F)ccc12,50.7%
20,c1ccc(-c2nc(N3CCNCC3)c3nc(-c4ccccc4)oc3n2)cc1,-65.1% (active)
